# Test results taken from the supplement of paper PMC8728848.
# This is one part of a sample in which the strongest signals are shown more often than they occur.
# What was measured:
# Assay in all cases: glycan array binding signal (z-score within array); higher = stronger binding
# Settings in all cases: glycan notation: IUPAC condensed, linker removed
# Glc(b1-6)Glc = target: Glc(b1-6)Glc
# Outline: (§1)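 The binding signal is a Z-score computed within each array. Data were drawn from 3228 arrays in the Consortium for Functional Glycomics database, restricted to those with a known protein sequence. Scores were averaged over arrays of the same protein sequence at different concentrations or buffers, and over linkers, and negative values can be taken as non-binding.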
# GlcA(b1-3)GlcNAc = target: GlcA(b1-3)GlcNAc
# Outline: as §1
# GlcA(b1-6)Gal = target: GlcA(b1-6)Gal
# Outline: as §1
# [1] = target: GlcNAc(a1-4)Gal(b1-4)GlcNAc(b1-3)Gal(b1-4)GlcNAc
# Outline: as §1
# [2] = target: GlcNAc(a1-6)Gal(b1-4)GlcNAc
# Outline: as §1
# [3] = target: GlcNAc(b1-3)Gal(b1-4)GlcNAc(b1-2)Man(a1-3)[GlcNAc(b1-3)Gal(b1-4)GlcNAc(b1-2)Man(a1-6)]Man(b1-4)GlcNAc(b1-4)GlcNAc
# Outline: as §1
# [4] = target: GlcNAc(b1-3)Gal(b1-4)GlcNAc(b1-3)Gal(b1-4)GlcNAc(b1-3)Gal(b1-4)GlcNAc(b1-2)[GlcNAc(b1-3)Gal(b1-4)GlcNAc(b1-3)Gal(b1-4)GlcNAc(b1-3)Gal(b1-4)GlcNAc(b1-6)]Man(a1-6)[GlcNAc(b1-3)Gal(b1-4)GlcNAc(b1-3)Gal(b1-4)GlcNAc(b1-3)Gal(b1-4)GlcNAc(b1-2)Man(a1-3)]Man(b1-4)GlcNAc(b1-4)[Fuc(a1-6)]GlcNAc
# Outline: as §1
# [5] = target: GlcNAc(b1-3)Gal(b1-4)GlcNAc(b1-3)Gal(b1-4)GlcNAc(b1-3)Gal(b1-4)GlcNAc(b1-3)Gal(b1-4)GlcNAc(b1-2)[GlcNAc(b1-3)Gal(b1-4)GlcNAc(b1-3)Gal(b1-4)GlcNAc(b1-3)Gal(b1-4)GlcNAc(b1-3)Gal(b1-4)GlcNAc(b1-6)]Man(a1-6)[GlcNAc(b1-3)Gal(b1-4)GlcNAc(b1-3)Gal(b1-4)GlcNAc(b1-3)Gal(b1-4)GlcNAc(b1-3)Gal(b1-4)GlcNAc(b1-2)Man(a1-3)]Man(b1-4)GlcNAc(b1-4)[Fuc(a1-6)]GlcNAc
# Outline: as §1
# [6] = target: GlcNAc(b1-3)Gal(b1-4)GlcNAc(b1-3)[GlcNAc(b1-3)Gal(b1-4)GlcNAc(b1-3)]GalNAc
# Outline: as §1
# [7] = target: GlcNAc(b1-3)Gal(b1-4)GlcNAc(b1-6)[GlcNAc(b1-3)]Gal(b1-4)GlcNAc
# Outline: as §1
# GlcNAc(b1-3)GalNAc = target: GlcNAc(b1-3)GalNAc
# Outline: as §1
# GlcNAc(b1-6)GalNAc = target: GlcNAc(b1-6)GalNAc
# Outline: as §1
# Kdn(a2-3)Gal(b1-3)GalNAc = target: Kdn(a2-3)Gal(b1-3)GalNAc
# Outline: as §1
# [8] = target: Man(a1-3)[Man(a1-6)]Man(a1-6)[Man(a1-3)]Man
# Outline: as §1
# [9] = target: Man(a1-3)[Man(a1-6)]Man(a1-6)[Man(a1-3)]Man(b1-4)GlcNAc(b1-4)GlcNAc
# Outline: as §1
# [10] = target: Man(a1-3)[Man(a1-6)]Man(b1-4)GlcNAc(b1-4)GlcNAc
# Outline: as §1
# Neu5Ac(a2-3)Gal = target: Neu5Ac(a2-3)Gal
# Outline: as §1
# [11] = target: Neu5Ac(a2-3)Gal(b1-4)GlcNAc(b1-3)Gal(b1-4)GlcNAc(b1-3)[Neu5Ac(a2-3)Gal(b1-4)GlcNAc(b1-3)Gal(b1-4)GlcNAc(b1-6)]GalNAc
# Outline: as §1
# [12] = target: Neu5Ac(a2-3)Gal(b1-4)GlcNAc(b1-3)Gal(b1-4)[Fuc(a1-3)]GlcNAc
# Outline: as §1
# [13] = target: Neu5Ac(a2-3)Gal(b1-4)[Fuc(a1-3)]GlcNAc(b1-3)GalNAc
# Outline: as §1
# [14] = target: Neu5Ac(a2-3)GalNAc(b1-4)GlcNAc
# Outline: as §1
# [15] = target: Neu5Ac(a2-6)Gal(b1-4)GlcNAc(b1-2)Man
# Outline: as §1
# [16] = target: Neu5Ac(a2-6)Gal(b1-4)GlcNAc(b1-2)Man(a1-6)[Gal(b1-4)GlcNAc(b1-2)Man(a1-3)]Man(b1-4)GlcNAc(b1-4)GlcNAc
# Outline: as §1
# [17] = target: Neu5Ac(a2-6)Gal(b1-4)GlcNAc(b1-2)Man(a1-6)[GlcNAc(b1-2)Man(a1-3)]Man(b1-4)GlcNAc(b1-4)GlcNAc
# Outline: as §1
# [18] = target: Neu5Ac(a2-6)Gal(b1-4)GlcNAc(b1-3)Gal(b1-4)GlcNAc(b1-2)Man(a1-3)[Neu5Ac(a2-6)Gal(b1-4)GlcNAc(b1-3)Gal(b1-4)GlcNAc(b1-2)Man(a1-6)]GalNAc
# Outline: as §1
# [19] = target: Neu5Ac(a2-6)Gal(b1-4)GlcNAc(b1-3)Gal(b1-4)GlcNAc(b1-3)[Neu5Ac(a2-6)Gal(b1-4)GlcNAc(b1-3)Gal(b1-4)GlcNAc(b1-6)]GalNAc
# Outline: as §1
# [20] = target: Neu5Ac(a2-6)Gal(b1-4)GlcNAc(b1-6)[Gal(b1-3)GlcNAc(b1-3)]Gal(b1-4)Glc
# Outline: as §1
# [21] = target: Neu5Gc(a2-3)Gal(b1-3)GlcNAc
# Outline: as §1
# [22] = target: Neu5Gc(a2-8)Neu5Gc(a2-3)Gal(b1-4)GlcNAc
# Outline: as §1
binder,measurement,setting,value
HFR-3 (Triticum aestivum) (protein) MKGLLLCALALAFAAVTTHAQLQSCPTRCGKQADGMECPNNLCCSKDGYCGLGVDYCSAGAGCQSGACYDNKICGAQANGTLCRNNHCCSSGGRCGYGREYCSNGCQGGPCWADLKCGHLDNGKLCPNNLCCSQYGYCGLGPEFCGTGCQNGACSTDKPCGNKANGAPCTNNYCCSQYGSCGLGKDYCGTGCQNGACN,glycan array binding signal (z-score),Glc(b1-6)Glc,-0.1
same,glycan array binding signal (z-score),GlcA(b1-3)GlcNAc,0.799
same,glycan array binding signal (z-score),GlcA(b1-6)Gal,-0.641
same,glycan array binding signal (z-score),[1],0.598
same,glycan array binding signal (z-score),[2],-0.582
same,glycan array binding signal (z-score),[3],0.65
same,glycan array binding signal (z-score),[4],2.43
same,glycan array binding signal (z-score),[5],1.15
same,glycan array binding signal (z-score),[6],0.04
same,glycan array binding signal (z-score),[7],-1.09
same,glycan array binding signal (z-score),GlcNAc(b1-3)GalNAc,2.18
same,glycan array binding signal (z-score),GlcNAc(b1-6)GalNAc,-0.591
same,glycan array binding signal (z-score),Kdn(a2-3)Gal(b1-3)GalNAc,2.75
same,glycan array binding signal (z-score),[8],2.17
same,glycan array binding signal (z-score),[9],3.89
same,glycan array binding signal (z-score),[10],0.828
same,glycan array binding signal (z-score),Neu5Ac(a2-3)Gal,-0.367
same,glycan array binding signal (z-score),[11],0.555
same,glycan array binding signal (z-score),[12],-0.597
same,glycan array binding signal (z-score),[13],-0.052
same,glycan array binding signal (z-score),[14],1.18
same,glycan array binding signal (z-score),[15],0.755
same,glycan array binding signal (z-score),[16],-0.801
same,glycan array binding signal (z-score),[17],-0.077
same,glycan array binding signal (z-score),[18],0.189
same,glycan array binding signal (z-score),[19],0.943
same,glycan array binding signal (z-score),[20],-0.251
same,glycan array binding signal (z-score),[21],-0.969
same,glycan array binding signal (z-score),[22],-0.961
